PubChem BioAssay AID1159580 (chemical genetic matrix, 2015)
“And” between values parts separate entries of the source, which are not always exact repeats. Identical values can stand only once. The whole screen tested about 5,500 compounds, of which about 2,000 (36%) were called active. Roughly 18% stayed inconclusive and do not appear here. Cut-off read from the data, not from the text of the source: active = normalized growth mostly below about 0.91 (no sharp cut-off); inconclusive = no clear call, values can overlap the other calls; inactive = mostly above about 0.92. The list shows a part of the results.

Experiment: chemical genetic growth profiling, strain panel (AID 1159580);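 note: tested at 20 µM; growth read once vehicle control cultures reached saturation at 30 °C; 1 = growth at the plate median or of vehicle wells; lower values mean less growth of the strain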
Details: S. cerevisiae deletion strains, growth OD

Measured: normalized growth

COc1ccc(CCC(=O)c2c(O)cc(O[C@@H]3O[C@H](CO)C(O)[C@H](O)C3O[C@@H]3O[C@@H](C)[C@H](O)[C@@H](O)[C@H]3O)cc2O)cc1O (some centres not stated)
inactive: locus YAL013W, strain DEP1, hits give low values 1 | locus YAL021C, strain ccr4, hits give low values 0.994 | locus YAL026C, strain drs2, hits give low values 1.04 | locus YAL030W, strain snc1, hits give low values 1.01 | locus YBL061C, strain skt5, hits give low values 1.02 | locus YBR009C, strain hhf1, hits give low values 1.02 | locus YBR021W, strain FUR4, hits give low values 0.997 | locus YBR023C, strain chs3, hits give low values 1.02 | locus YBR171W, strain sec66, hits give low values 1.04 | locus YBR229C, strain ROT2, hits give low values 0.998 | locus YBR231C, strain swc5, hits give low values 1.03 | locus YBR279W, strain paf1, hits give low values 1.02 | locus YCL011C, strain gbp2, hits give low values 1.02 | locus YCL016C, strain dcc1, hits give low values 1.01 | locus YCL029C, strain bik1, hits give low values 0.972 | locus YCL061C, strain MRC1, hits give low values 1.02 | locus YCL069W, strain vba3, hits give low values 1.02 | locus YCR088W, strain abp1, hits give low values 1.02 | locus YDL005C, strain med2, hits give low values 1.03 | locus YDL035C, strain GPR1, hits give low values 0.999 | locus YDL040C, strain nat1, hits give low values 0.998 | locus YDL074C, strain BRE1, hits give low values 0.966 | locus YDL101C, strain DUN1, hits give low values 0.995 | locus YDL134C, strain PPH21, hits give low values 0.997 | locus YDL185W, strain tfp1, hits give low values 0.955 | locus YDL192W, strain arf1, hits give low values 0.976 | locus YDR001C, strain nth1, hits give low values 1.01 | locus YDR069C, strain doa4, hits give low values 1.04 | locus YDR101C, strain arx1, hits give low values 0.987 | locus YDR137W, strain rgp1, hits give low values 1.04 | locus YDR150W, strain NUM1, hits give low values 1.01 | locus YDR159W, strain sac3, hits give low values 1.1 | locus YDR162C, strain NBP2, hits give low values 0.99 | locus YDR195W, strain ref2 0.986 | locus YDR297W, strain sur2, hits give low values 1.02 | locus YDR318W, strain mcm21, hits give low values 0.978 | locus YDR334W, strain swr1, hits give low values 1.03 | locus YDR335W, strain msn5, hits give low values 1.01 | locus YDR388W, hits give low values 0.995 | locus YDR392W, strain spt3, hits give low values 1.02 | locus YDR502C, strain sam2, hits give low values 1 | locus YEL003W, strain gim4, hits give low values 1.02 | locus YEL037C, strain rad23, hits give low values 1.01 | locus YEL061C, strain CIN8 (second series), hits give low values 1.01 | locus YEL061C, strain CIN8, hits give low values 0.999 | locus YER015W, strain faa2, hits give low values 1.01 | locus YER016W, strain bim1, hits give low values 1.03 | locus YER110C, hits give low values 0.983 | locus YER111C, strain swi4, hits give low values 1.01 | locus YER155C, strain BEM2 (second series), hits give low values 1.03 | locus YER155C, strain BEM2, hits give low values 0.992 | locus YER167W, strain BCK2, hits give low values 0.994 | locus YFR010W, strain ubp6, hits give low values 1.02 | locus YGL078C, strain dbp3, hits give low values 0.994 | locus YGL086W, strain mad1, hits give low values 0.999 | locus YGL167C, strain pmr1, hits give low values 1.03 | locus YGL173C, strain kem1, hits give low values 1.03 | locus YGL227W, strain vid30, hits give low values 1.02 | locus YGL240W, strain doc1, hits give low values 1.05 | locus YGL248W, strain PDE1, hits give low values 1 | locus YGL253W, strain hxk2, hits give low values 1.02 | locus YGR078C, strain PAC10, hits give low values 1.01 | locus YGR135W, strain pre9, hits give low values 1 | locus YGR229C, strain SMI1, hits give low values 1.01 | locus YGR252W, strain gcn5, hits give low values 1.07 | locus YHR013C, strain ard1, hits give low values 1 | locus YHR027C, strain rpn1, hits give low values 1.02 | locus YHR030C, strain SLT2, hits give low values 1 and 0.973 | locus YHR079C, strain IRE1 (second series), hits give low values 0.98 | locus YHR079C, strain IRE1, hits give low values 0.961 | locus YHR094C, strain hxt1, hits give low values 0.966 | locus YHR129C, strain ARP1, hits give low values 0.998 | locus YHR142W, strain chs7, hits give low values 1.01 | locus YHR200W, strain rpn10, hits give low values 0.975 | locus YIL066C, strain RNR3, hits give low values 0.994 | locus YIL073C, strain SPO22, hits give low values 0.941 | locus YIL125W, strain kgd1, hits give low values 0.981 | locus YIR030C, strain dcg1, hits give low values 0.988 | locus YJL092W, strain hpr5, hits give low values 1.01 | locus YJL095W, strain BCK1 (second series), hits give low values 1.01 | locus YJL095W, strain BCK1, hits give low values 0.969 and 0.981 | locus YJL115W, strain asf1, hits give low values 1.02 | locus YJL129C, strain trk1, hits give low values 1.03 | locus YJL134W, strain LCB3, hits give low values 0.999 | locus YJL154C, strain vps35, hits give low values 1.01 | locus YJL164C, strain tpk1, hits give low values 0.995 | locus YJL166W, strain qcr8, hits give low values 1.02 | locus YJL168C, strain set2, hits give low values 0.978 | locus YJL187C, strain SWE1 (second series), hits give low values 0.984 | locus YJL187C, strain SWE1, hits give low values 1.04 | locus YJR043C, strain POL32, hits give low values 0.963 | locus YJR066W, strain TOR1, hits give low values 0.896
